Measurements taken from ChEMBL document CHEMBL3988442, “University of Dundee, Small-Polar-MMV Screening Library” (2021).

Each compound was assayed against AMP-activated protein kinase, AMPK (Homo sapiens) (UniProt P54646+O43741+P54619+Q9UGJ0+Q9Y478+Q13131+Q9UGI9) (assay: AMP-dependent Kinase enzyme assay. An in vitro enzyme assay that detects ADP turnover that is directly proportional to AMPK activity. This uses naive AMPK that is activated during the assay with MK-8722). Conditions: 30 µM.
Assay type: functional
Set-up: scale not given: direction of the effect not stated beside the values

Compound	Percent Effect
Cc1cc(N2CCC(n3cc(CN4CCSCC4)nn3)CC2)ccn1	2.21%
O=C(O)c1cn(CC2CCCN(c3ccc4ccccc4n3)C2)nn1 (centres undefined)	-0.883%
Cc1cc(C(=O)N2CC[C@@]3(O)CCN(C(=O)N4CCCC4)C[C@H]3C2)no1	5.71%
Cc1nc(N)cc(C2(C)CCCNC2)n1 (centres undefined)	14.2%
O=C(NCc1ccnc(OCC2CC2)c1)C1COc2ccccc2O1 (centres undefined)	1.5%
COc1ccc(Cl)cc1C(C(=O)O)N1CCSCC1 (centres undefined)	3.31%
Cc1ncccc1C(=O)Nc1cccc(Cn2ccccc2=O)c1	3.58%
COc1ccc(C(C)NCCC(N)=O)cc1F (centres undefined)	-6.1%
O=C(Nc1ccccc1F)NC1(CO)CCOCC1	-1.57%
Cc1cc(=O)n2nc(Oc3cccc(I)c3)sc2n1	-1.18%
Cc1ccccc1SCC(=O)Nn1cnnc1	3.33%
CCCn1cc(-c2cc(C(=O)N(C)C)c3cccc(C)c3n2)cn1	7.04%
CN1CCN(c2cccc(NC(=O)NCc3csc(N(C)C)n3)c2)C1=O	-16.7%
O=C(Nc1cccc(N2CCCC2)c1)N[C@H](CCO)c1ccccc1	-57.9%
CCc1ccc2nc(-c3cnn(C)c3)cc(C(=O)N3CCOCC3)c2c1	8.54%
Cc1nn2cccnc2c1C(=O)NCc1ccccc1OCC1CC1	2.06%
CCN(Cc1ccccn1)C1CCN(c2ccccc2)C1=O (centres undefined)	-6.67%
Cc1ccc(C)c(CC(=O)NC2CCC(N3C(=O)CCC3=O)CC2)c1 (centres undefined)	-3.29%
CCc1oc(C(=O)NC(C)c2ncn[nH]2)cc1CN1CCCC1 (centres undefined)	-1.83%
C[C@@H]1CN(C(=O)Cn2ccc3ncccc3c2=O)C[C@H](C)O1	-2.09%

Compound	Percent Effect
CS(=O)(=O)CC1(CNc2cc(C#N)c3cc(Cl)ccc3n2)CC1	-0.595%
Cc1noc(C)c1CC(=O)N1CCCC(n2ccnc2C)C1 (centres undefined)	-4.43%
Cc1n[nH]c(C)c1NC(=O)NCc1ccccn1	-10.3%
CN(CCCO)C(=O)c1ccc2c(c1)nc(N1CC[C@H](O)C1)n2C	6.47%
O=C(CCn1cccn1)NCCOc1ncc(Cl)cc1Cl	2.54%
CC(c1ccc(F)cc1F)N1CCN(CCN2CCCC2=O)CC1 (centres undefined)	-18%
COC(=O)N1CCCCC1C(=O)N1CCN(c2ncccc2C)CC1 (centres undefined)	-4.85%
CCC[C@@H]1CN(c2cncc(C(=O)N3CCOCC3)n2)C[C@H]1N(C)C	14.3%
O=C(c1cccnc1)N1CCOC(Cc2ccccc2Cl)C1 (centres undefined)	11%
CN1CCN(C(=O)C2(S(C)(=O)=O)CCCC2)Cc2ccccc21	-2.88%
CCOc1ccc2cc(C(=O)NCCC(=O)N(C)C)[nH]c2c1	-3.77%
c1csc(N2CCN(c3ncnc4sccc34)CC2)n1	18.5%
Cc1nnc(NC(=O)c2c3c(nn2C2CCS(=O)(=O)C2)CCC3)s1 (centres undefined)	-6.11%
CN(Cc1csc(-c2cccs2)n1)Cc1ncccc1C(=O)O	-1.78%
CCN(CC)C(=O)CS(=O)(=O)c1cc(OC)c(OC)cc1C	3.6%
CCc1nnc2n1CCN(c1nc(C)cc(N(C)C)n1)C2	-7.79%
Cc1nccn1CCN(C)C(=O)c1cn(CC2CCCCC2)nn1	9.45%
N#Cc1ccc(SCCC(=O)NC(N)=O)cc1	-6.73%
O=C(CCn1ccnn1)N1CCCC(n2cncn2)C1 (centres undefined)	14.6%
